Results filed as inconclusive are left out. Calls of active or inactive are those of the source. The call rests on the fitted dose curve; in most records, active means well fitted inhibition curve with a large enough effect; inconclusive means small, poorly fitted or top-dose-only effect; inactive means flat fitted curve, though single readings scatter.
On the % scale 0 is the no-effect control and ±100 the full control effect; potency means the concentration at half of the fitted maximal effect.

The experiment concerns NIH3T3. In words: Cytotoxic Profiling of Annotated Libraries Using Quantitative High-Throughput Screening (AID 1296008). Further: nearly all actives have a fitted effect of over 60% in size. Conditions: Five cell lines viability, CellTiter-Glo ATP luminescence, 48-72 h; max response: active compounds read low. In short, it runs like this:
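Cytotoxicity was measured as CellTiter-Glo ATP luminescence, read after 10 min at room temperature. Compound treatment of the cells lasted 48 or 72 hr at 37 degrees Celsius in a qHTS format.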
`CCN(CC)CCN(Cc1ccc(-c2ccc(C(F)(F)F)cc2)cc1)C(=O)Cn1c(SCc2ccc(F)cc2)nc(=O)c2c1CCC2`: the Potency is 4.61 µM (active).
As to `Cn1cc(S(=O)(=O)c2ccc(Cl)cc2)c2cccc(N3CCNCC3)c21`, the Potency is 18.4 µM (active).
In the case of `Cc1ncc(CCCN(C)C)cc1Nc1ncc2c(n1)-c1ccc(C(F)(F)F)cc1NC(=S)C2`, the Potency is 3.66 µM (active).
The same measure, in the same setting: as for `N#Cc1c(Oc2ccc(F)c(NC(=O)Cc3cccc(C(F)(F)F)c3)c2)ccc2nc(NC(=O)C3CC3)sc12`, the figure is 1.46 µM (active).
Take `O=C(Nc1ccc(-c2ccncc2)cc1)N[C@H](CO)c1ccccc1`: the max response was -5.95% (inactive).
Take `Cc1cccc2c1NC(=O)C2(c1ccc(O)cc1)c1ccc(O)cc1`: the max response was -15.5% (inactive).
Consider `Cc1ccc(NC(=O)Nc2cc(C(F)(F)F)ccc2F)cc1Nc1ccc2c(c1)NC(=O)/C2=C\c1ccc[nH]1`, for which the Potency is 18.4 µM (active).
The same measure, in the same setting: as for `CN(C)CCCCC(=O)Nc1ccc(NC(=S)NC(=O)c2ccc(C(C)(C)C)cc2)cc1`, the figure is 7.31 µM (active); as for `Cc1cc(Nc2ccc(NC(=O)c3ccc(Nc4ccnc5ccccc45)cc3)cc2)nc(N)n1`, 18.4 µM (active).
On to `COc1cc(O)c2c(c1)C1=CC(O)C(O)CC1(C)OC2=O` (configuration not stated), for which the max response was -6.33% (inactive).
The same measure, in the same setting: as for `NC(=O)c1cccc2cn(-c3ccc(C4CCCNC4)cc3)nc12` (configuration not stated), the figure is -14% (inactive).
As to `Cc1cccc(/C=N/Nc2cc(N3CCOCC3)n3nc(-c4ccncc4)cc3n2)c1`, the Potency is 0.651 µM (active).
